According to the supplement of paper PMC10849652:
Targets with a hit are over-represented here; the source holds about 7,900 in all. About 0.6% of all pairs of compound and target were hits.

What was measured:
Assay in all cases: log2 fold change, soluble protein after heating vs DMSO (PISA); higher = thermal stabilisation; K562 cells, 10 uM, 30 min; active = over 0.2 and 3.5 SD of the protein, either way, in both replicates (recomputed)
[1] = compound: CS(=O)(=O)c1ccc(-c2cnc(N)c(C(=O)Nc3ccccc3)n2)cc1
Summary of the method: (§1)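 For each measurement, 10 μM compound was applied for 30 min to K562 cells at 2×10^6 cells/mL. Aliquots were heated for 3 min across 48°C-58°C, pooled, and extracted in PBS with 0.5% NP-40 at 4°C; the supernatant after 21,000xg for 90 min was soluble protein. This was quantified by TMTpro 16plex LC-MS/MS with channel sums equalised, and thermal stability was reported relative to control samples from duplicates, on a log2 fold-change scale.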

crizotinib = compound: C[C@@H](Oc1cc(-c2cnn(C3CCNCC3)c2)cnc1N)c1c(Cl)ccc(F)c1Cl [crizotinib]
Summary of the method: as §1

[2] = compound: C[C@@H]1COCCN1C2=NC(=NC(=C2)C3(CC3)S(=O)(=O)C)C4=C5C=CNC5=CC=C4
Summary of the method: as §1

[3] = compound: C[C@H](C1=CC=C(C=C1)C(=O)NC2=C3C=CNC3=NC=C2)N
Summary of the method: as §1

duvelisib = compound: C[C@H](Nc1ncnc2nc[nH]c12)c1cc2cccc(Cl)c2c(=O)n1-c1ccccc1 [duvelisib]
Summary of the method: as §1

gandotinib = compound: Cc1cc(Nc2cc(CN3CCOCC3)c3nc(C)c(Cc4ccc(Cl)cc4F)n3n2)n[nH]1 [gandotinib]
Summary of the method: as §1

tozasertib = compound: Cc1cc(Nc2cc(N3CCN(C)CC3)nc(Sc3ccc(NC(=O)C4CC4)cc3)n2)n[nH]1 [tozasertib]
Summary of the method: as §1

[4] = compound: Cc1cc(SCc2sc(-c3ccc(C(F)(F)F)cc3)nc2C)ccc1OCC(=O)O
Summary of the method: as §1

doramapimod = compound: Cc1ccc(-n2nc(C(C)(C)C)cc2NC(=O)Nc2ccc(OCCN3CCOCC3)c3ccccc23)cc1 [doramapimod]
Summary of the method: as §1

ispinesib = compound: Cc1ccc(C(=O)N(CCCN)[C@@H](c2nc3cc(Cl)ccc3c(=O)n2Cc2ccccc2)C(C)C)cc1 [ispinesib]
Summary of the method: as §1

bafetinib = compound: Cc1ccc(NC(=O)c2ccc(CN3CC[C@H](N(C)C)C3)c(C(F)(F)F)c2)cc1Nc1nccc(-c2cncnc2)n1 [bafetinib]
Summary of the method: as §1

[5] = compound: Cc1cccc(CC(=O)N2CCc3c2ccc(-c2cn(C)c4ncnc(N)c24)c3F)n1
Summary of the method: as §1

nilotinib = compound: Cc1cn(-c2cc(NC(=O)c3ccc(C)c(Nc4nccc(-c5cccnc5)n4)c3)cc(C(F)(F)F)c2)cn1 [nilotinib]
Summary of the method: as §1

[6] = compound: Cc1nc(Nc2n[nH]c3c2CN(C(=O)N[C@H](CN(C)C)c2ccccc2)C3(C)C)c2sccc2n1
Summary of the method: as §1

dasatinib = compound: Cc1nc(Nc2ncc(C(=O)Nc3c(C)cccc3Cl)s2)cc(N2CCN(CCO)CC2)n1 [dasatinib]
Summary of the method: as §1

[7] = compound: Cc1ncc(-c2ccnc(Nc3ccc(S(C)(=O)=O)cc3)n2)n1C(C)C
Summary of the method: as §1

[8] = compound: Cn1cc(-c2ccc3c(c2)CCN3C(=O)Cc2cccc(C(F)(F)F)c2)c2c(N)ncnc21
Summary of the method: as §1

[9] = compound: Cn1cc(-c2ccc3nnc(C(F)(F)c4ccc5ncccc5c4)n3n2)cn1
Summary of the method: as §1

tipifarnib = compound: Cn1cncc1[C@@](N)(c1ccc(Cl)cc1)c1ccc2c(c1)c(-c1cccc(Cl)c1)cc(=O)n2C [tipifarnib]
Summary of the method: as §1

mubritinib = compound: FC(F)(F)c1ccc(/C=C/c2nc(COc3ccc(CCCCn4ccnn4)cc3)co2)cc1 [mubritinib]
Summary of the method: as §1

Chain of UniProt Q5JTZ9 (Q5JTZ9 whole entry, looked up): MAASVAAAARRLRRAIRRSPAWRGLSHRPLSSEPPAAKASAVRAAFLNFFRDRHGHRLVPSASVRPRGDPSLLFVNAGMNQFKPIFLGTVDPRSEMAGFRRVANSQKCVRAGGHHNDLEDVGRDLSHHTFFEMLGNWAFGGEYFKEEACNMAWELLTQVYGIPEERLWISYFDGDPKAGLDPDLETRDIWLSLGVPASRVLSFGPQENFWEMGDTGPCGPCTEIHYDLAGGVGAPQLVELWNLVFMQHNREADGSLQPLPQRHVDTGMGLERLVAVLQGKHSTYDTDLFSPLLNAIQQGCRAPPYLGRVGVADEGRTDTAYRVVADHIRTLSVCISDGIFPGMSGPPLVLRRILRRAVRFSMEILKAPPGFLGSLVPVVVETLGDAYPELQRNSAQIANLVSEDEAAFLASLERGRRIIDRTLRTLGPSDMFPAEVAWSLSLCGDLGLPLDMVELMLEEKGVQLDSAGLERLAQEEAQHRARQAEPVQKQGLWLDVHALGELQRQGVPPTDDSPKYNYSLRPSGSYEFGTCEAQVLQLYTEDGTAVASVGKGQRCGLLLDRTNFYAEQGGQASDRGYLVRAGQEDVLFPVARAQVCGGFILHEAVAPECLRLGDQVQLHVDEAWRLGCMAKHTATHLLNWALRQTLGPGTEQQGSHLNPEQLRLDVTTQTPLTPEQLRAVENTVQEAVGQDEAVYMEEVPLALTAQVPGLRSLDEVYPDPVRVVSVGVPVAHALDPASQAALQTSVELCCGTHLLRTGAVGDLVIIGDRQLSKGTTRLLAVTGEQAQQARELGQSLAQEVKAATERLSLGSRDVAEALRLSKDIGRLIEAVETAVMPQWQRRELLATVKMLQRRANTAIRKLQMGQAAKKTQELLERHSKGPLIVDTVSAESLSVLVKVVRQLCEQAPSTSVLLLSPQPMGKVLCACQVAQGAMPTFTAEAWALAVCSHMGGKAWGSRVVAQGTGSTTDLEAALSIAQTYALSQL
Chain of UniProt O43861 (O43861 whole entry, looked up): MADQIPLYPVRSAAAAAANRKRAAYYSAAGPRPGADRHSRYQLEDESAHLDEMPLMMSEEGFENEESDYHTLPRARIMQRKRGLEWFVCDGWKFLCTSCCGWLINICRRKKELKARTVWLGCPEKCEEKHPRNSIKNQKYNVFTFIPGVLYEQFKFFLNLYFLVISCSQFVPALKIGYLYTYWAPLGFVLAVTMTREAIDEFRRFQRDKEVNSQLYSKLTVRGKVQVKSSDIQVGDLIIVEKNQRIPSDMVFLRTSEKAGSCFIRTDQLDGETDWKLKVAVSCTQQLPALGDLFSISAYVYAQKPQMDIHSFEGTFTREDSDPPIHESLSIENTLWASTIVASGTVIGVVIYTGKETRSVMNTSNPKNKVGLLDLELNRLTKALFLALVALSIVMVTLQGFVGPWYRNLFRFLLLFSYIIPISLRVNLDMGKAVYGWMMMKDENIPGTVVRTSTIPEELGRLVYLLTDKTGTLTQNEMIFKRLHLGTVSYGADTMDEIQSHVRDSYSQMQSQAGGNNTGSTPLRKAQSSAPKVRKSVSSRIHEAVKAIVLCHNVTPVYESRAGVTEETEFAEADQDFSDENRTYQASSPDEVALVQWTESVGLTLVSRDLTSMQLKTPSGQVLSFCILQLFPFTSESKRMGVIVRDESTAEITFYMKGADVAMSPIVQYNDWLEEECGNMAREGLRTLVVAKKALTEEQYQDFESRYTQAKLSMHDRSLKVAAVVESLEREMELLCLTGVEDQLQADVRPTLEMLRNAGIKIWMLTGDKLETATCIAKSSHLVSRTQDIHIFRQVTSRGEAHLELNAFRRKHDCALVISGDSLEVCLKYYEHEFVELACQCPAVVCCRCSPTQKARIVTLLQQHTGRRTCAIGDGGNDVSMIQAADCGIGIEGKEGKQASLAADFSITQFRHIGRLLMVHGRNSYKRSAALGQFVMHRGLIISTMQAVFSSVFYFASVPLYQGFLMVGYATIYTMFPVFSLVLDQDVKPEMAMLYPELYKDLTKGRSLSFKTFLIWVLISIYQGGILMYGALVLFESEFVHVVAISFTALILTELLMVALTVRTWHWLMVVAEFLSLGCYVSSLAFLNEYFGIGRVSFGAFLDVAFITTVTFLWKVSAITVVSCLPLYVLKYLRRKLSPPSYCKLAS
Chain of UniProt P53680 (P53680 whole entry, looked up): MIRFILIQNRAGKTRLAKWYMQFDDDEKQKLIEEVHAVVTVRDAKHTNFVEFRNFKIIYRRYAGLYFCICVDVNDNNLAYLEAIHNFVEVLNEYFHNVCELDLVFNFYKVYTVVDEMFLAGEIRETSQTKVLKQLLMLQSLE
Chain of UniProt Q86WA6 (Q86WA6 whole entry, looked up): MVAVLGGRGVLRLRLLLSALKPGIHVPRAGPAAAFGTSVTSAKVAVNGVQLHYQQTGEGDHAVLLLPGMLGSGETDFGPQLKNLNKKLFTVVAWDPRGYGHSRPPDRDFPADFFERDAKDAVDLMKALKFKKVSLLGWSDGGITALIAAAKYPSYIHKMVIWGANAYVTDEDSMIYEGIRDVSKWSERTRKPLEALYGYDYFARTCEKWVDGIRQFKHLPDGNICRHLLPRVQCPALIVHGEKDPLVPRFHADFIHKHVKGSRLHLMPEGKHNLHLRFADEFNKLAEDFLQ
Chain of UniProt Q7L1Q6 (Q7L1Q6 whole entry, looked up): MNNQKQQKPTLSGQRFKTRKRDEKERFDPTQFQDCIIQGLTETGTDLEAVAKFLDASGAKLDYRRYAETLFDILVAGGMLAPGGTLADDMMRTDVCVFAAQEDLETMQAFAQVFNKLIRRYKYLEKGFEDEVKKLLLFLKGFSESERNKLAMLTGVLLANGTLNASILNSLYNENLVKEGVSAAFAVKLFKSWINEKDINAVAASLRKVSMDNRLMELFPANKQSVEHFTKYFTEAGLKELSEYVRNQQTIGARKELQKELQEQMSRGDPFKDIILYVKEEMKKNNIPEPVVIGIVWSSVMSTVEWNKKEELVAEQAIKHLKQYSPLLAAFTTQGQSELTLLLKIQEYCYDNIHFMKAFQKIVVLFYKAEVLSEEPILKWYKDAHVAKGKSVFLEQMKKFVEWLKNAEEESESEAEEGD
Chain of UniProt Q16186 (Q16186 whole entry, looked up): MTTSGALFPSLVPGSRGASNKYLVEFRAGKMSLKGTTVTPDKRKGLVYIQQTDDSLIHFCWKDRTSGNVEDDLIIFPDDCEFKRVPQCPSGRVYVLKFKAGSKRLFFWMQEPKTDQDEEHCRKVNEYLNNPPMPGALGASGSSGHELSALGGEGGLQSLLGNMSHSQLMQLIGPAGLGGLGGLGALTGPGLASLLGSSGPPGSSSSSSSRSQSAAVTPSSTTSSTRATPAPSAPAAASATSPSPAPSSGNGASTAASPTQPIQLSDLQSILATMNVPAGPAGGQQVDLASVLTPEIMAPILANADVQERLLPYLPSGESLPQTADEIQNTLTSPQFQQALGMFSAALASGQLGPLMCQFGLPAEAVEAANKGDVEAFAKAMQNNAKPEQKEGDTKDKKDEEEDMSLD
Chain of UniProt Q02252 (Q02252 whole entry, looked up): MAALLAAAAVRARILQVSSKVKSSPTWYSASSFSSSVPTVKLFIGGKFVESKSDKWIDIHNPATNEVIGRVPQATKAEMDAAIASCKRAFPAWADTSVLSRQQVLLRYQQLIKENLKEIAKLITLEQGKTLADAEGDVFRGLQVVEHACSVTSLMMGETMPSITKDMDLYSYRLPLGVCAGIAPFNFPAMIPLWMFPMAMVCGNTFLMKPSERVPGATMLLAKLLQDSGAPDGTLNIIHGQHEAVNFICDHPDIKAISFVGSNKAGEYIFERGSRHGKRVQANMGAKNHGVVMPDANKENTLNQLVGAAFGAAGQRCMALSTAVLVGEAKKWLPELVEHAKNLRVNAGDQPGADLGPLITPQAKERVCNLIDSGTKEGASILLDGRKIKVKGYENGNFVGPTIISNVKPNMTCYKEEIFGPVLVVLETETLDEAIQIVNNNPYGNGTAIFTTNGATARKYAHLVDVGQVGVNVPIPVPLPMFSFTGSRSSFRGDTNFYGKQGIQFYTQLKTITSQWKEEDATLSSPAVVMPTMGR
Chain of UniProt Q07960 (Q07960 whole entry, looked up): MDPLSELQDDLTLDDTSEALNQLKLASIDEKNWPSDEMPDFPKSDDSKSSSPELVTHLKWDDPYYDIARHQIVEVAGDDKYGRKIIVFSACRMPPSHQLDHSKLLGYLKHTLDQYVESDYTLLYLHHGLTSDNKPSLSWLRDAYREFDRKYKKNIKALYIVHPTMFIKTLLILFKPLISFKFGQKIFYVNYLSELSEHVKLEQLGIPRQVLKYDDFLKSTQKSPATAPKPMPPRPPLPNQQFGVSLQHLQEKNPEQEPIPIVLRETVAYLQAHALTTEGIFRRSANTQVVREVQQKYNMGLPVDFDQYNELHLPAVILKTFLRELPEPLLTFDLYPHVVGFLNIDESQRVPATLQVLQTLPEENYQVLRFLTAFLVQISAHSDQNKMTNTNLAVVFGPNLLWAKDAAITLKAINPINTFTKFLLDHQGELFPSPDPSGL
Chain of UniProt P42025 (P42025 whole entry, looked up): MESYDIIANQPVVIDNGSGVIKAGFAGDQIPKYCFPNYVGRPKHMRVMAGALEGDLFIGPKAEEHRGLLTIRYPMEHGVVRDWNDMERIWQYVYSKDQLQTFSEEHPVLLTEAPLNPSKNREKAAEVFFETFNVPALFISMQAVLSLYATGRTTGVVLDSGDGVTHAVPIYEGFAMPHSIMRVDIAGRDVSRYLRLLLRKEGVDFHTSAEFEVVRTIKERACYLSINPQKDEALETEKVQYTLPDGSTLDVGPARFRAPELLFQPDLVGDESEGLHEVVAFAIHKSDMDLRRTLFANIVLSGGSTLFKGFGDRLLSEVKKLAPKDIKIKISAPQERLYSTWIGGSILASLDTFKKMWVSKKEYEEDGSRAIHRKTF
Chain of UniProt P55957 (P55957 whole entry, looked up): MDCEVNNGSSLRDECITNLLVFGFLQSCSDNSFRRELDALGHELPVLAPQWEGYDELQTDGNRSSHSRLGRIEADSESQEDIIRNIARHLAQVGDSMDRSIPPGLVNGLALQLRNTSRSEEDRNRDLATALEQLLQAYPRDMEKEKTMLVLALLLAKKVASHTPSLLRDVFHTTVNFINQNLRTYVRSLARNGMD

Row | Target | log2 fold change [1] | log2 fold change (crizotinib) | log2 fold change [2] | log2 fold change [3] | log2 fold change (duvelisib) | log2 fold change (gandotinib) | log2 fold change (tozasertib) | log2 fold change [4] | log2 fold change (doramapimod) | log2 fold change (ispinesib) | log2 fold change (bafetinib) | log2 fold change [5] | log2 fold change (nilotinib) | log2 fold change [6] | log2 fold change (dasatinib) | log2 fold change [7] | log2 fold change [8] | log2 fold change [9] | log2 fold change (tipifarnib) | log2 fold change (mubritinib)
1 | AARS2 (UniProt Q5JTZ9) | 0.017 (inactive) | -0.04 (inactive) | 0.138 (inactive) | -0.03 (inactive) | 0.053 (inactive) | -0.058 (inactive) | -0.039 (inactive) | 0.036 (inactive) | 0.026 (inactive) | -0.223 (active) | -0.07 (inactive) | 0.011 (inactive) | -0.085 (inactive) | -0.047 (inactive) | -0.184 (inactive) | -0.036 (inactive) | 0.052 (inactive) | 0.05 (inactive) | -0.063 (inactive) | -0.143 (inactive)
2 | ARHGAP1 (UniProt Q07960) | 0.011 (inactive) | 0.154 (inactive) | 0.038 (inactive) | -0.003 (inactive) | 0.057 (inactive) | 0.011 (inactive) | 0.046 (inactive) | 0 (inactive) | -0.039 (inactive) | 0.235 (active) | 0.001 (inactive) | 0.016 (inactive) | -0.019 (inactive) | -0.056 (inactive) | -0.101 (inactive) | 0.007 (inactive) | -0.025 (inactive) | -0.008 (inactive) | -0.069 (inactive) | 0.01 (inactive)
3 | AKT1 (UniProt P31749) | -0.013 (inactive) | -0.104 (inactive) | -0.188 (inactive) | 0.135 (inactive) | -0.062 (inactive) | -0.144 (inactive) | 0.032 (inactive) | 0.298 (inactive) | -0.005 (inactive) | -0.03 (inactive) | 0.041 (inactive) | 0.004 (inactive) | 0.033 (inactive) | -0.275 (inactive) | -0.416 (inactive) | -0.158 (inactive) | 0.048 (inactive) | 0 (inactive) | -0.136 (inactive) | 0.033 (inactive)
4 | ATL2 (UniProt Q8NHH9) | 0.078 (inactive) | -0.031 (inactive) | -0.003 (inactive) | -0.014 (inactive) | 0.052 (inactive) | -0.035 (inactive) | -0.062 (inactive) | 0.056 (inactive) | -0.018 (inactive) | 0.376 (active) | 0.026 (inactive) | 0.034 (inactive) | 0.081 (inactive) | -0.008 (inactive) | -0.129 (inactive) | 0.031 (inactive) | 0.083 (inactive) | 0.18 (inactive) | -0.014 (inactive) | 0.104 (inactive)
5 | BRIX1 (UniProt Q8TDN6) | -0.027 (inactive) | -0.097 (inactive) | -0.292 (inactive) | 0.318 (inactive) | -0.117 (inactive) | 0.056 (inactive) | 0.196 (inactive) | 0.093 (inactive) | 0.288 (inactive) | 0.166 (inactive) | 0.386 (inactive) | -0.033 (inactive) | 0.085 (inactive) | -0.077 (inactive) | 0.109 (inactive) | -0.013 (inactive) | -0.494 (inactive) | -0.138 (inactive) | 0.158 (inactive) | -0.206 (inactive)
6 | ASH2L (UniProt Q9UBL3) | 0.008 (inactive) | 0.126 (inactive) | 0.046 (inactive) | 0.058 (inactive) | 0.028 (inactive) | 0.004 (inactive) | 0.068 (inactive) | 0.02 (inactive) | -0.068 (inactive) | 0.036 (inactive) | 0 (inactive) | -0.013 (inactive) | -0.008 (inactive) | -0.041 (inactive) | -0.004 (inactive) | 0.013 (inactive) | -0.07 (inactive) | -0.017 (inactive) | -0.041 (inactive) | -0.023 (inactive)
7 | AP2S1 (UniProt P53680) | -0.022 (inactive) | -0.106 (inactive) | 0.453 (inactive) | -0.151 (inactive) | 0.04 (inactive) | -0.046 (inactive) | -0.054 (inactive) | 0.046 (inactive) | 0.031 (inactive) | 0.077 (inactive) | 0.023 (inactive) | -0.01 (inactive) | -0.019 (inactive) | -0.009 (inactive) | -0.011 (inactive) | -0.082 (inactive) | -0.057 (inactive) | 0.004 (inactive) | -0.04 (inactive) | -0.001 (inactive)
8 | ACTR1B (UniProt P42025) | 0 (inactive) | -0.009 (inactive) | 0.156 (inactive) | 0.072 (inactive) | 0.009 (inactive) | -0.167 (inactive) | 0.073 (inactive) | -0.022 (inactive) | 0 (inactive) | 0.124 (inactive) | -0.062 (inactive) | -0.221 (inactive) | 0.034 (inactive) | -0.011 (inactive) | 0.034 (inactive) | 0.083 (inactive) | -0.011 (inactive) | 0.003 (inactive) | 0.077 (inactive) | -0.001 (inactive)
9 | ADRM1 (UniProt Q16186) | 0.006 (inactive) | -0.109 (inactive) | -0.028 (inactive) | 0.138 (inactive) | -0.036 (inactive) | -0.056 (inactive) | -0.028 (inactive) | 0.069 (inactive) | 0.041 (inactive) | -0.05 (inactive) | 0.238 (active) | 0.072 (inactive) | 0.028 (inactive) | 0.063 (inactive) | -0.036 (inactive) | 0.006 (inactive) | -0.061 (inactive) | -0.003 (inactive) | 0.01 (inactive) | -0.006 (inactive)
10 | BID isoform 2 (UniProt P55957) | 0.047 (inactive) | 0.087 (inactive) | 0.409 (active) | -0.019 (inactive) | 0.049 (inactive) | -0.012 (inactive) | -0.012 (inactive) | -0.003 (inactive) | -0.013 (inactive) | 0.022 (inactive) | -0.035 (inactive) | -0.071 (inactive) | 0.019 (inactive) | -0.006 (inactive) | 0.018 (inactive) | 0.005 (inactive) | 0.038 (inactive) | 0.007 (inactive) | -0.079 (inactive) | 0.044 (inactive)
11 | BZW1 isoform 3 (UniProt Q7L1Q6) | 0.007 (inactive) | -0.426 (inactive) | 0.007 (inactive) | 0.051 (inactive) | -0.03 (inactive) | -0.189 (inactive) | 0.054 (inactive) | 0.181 (inactive) | -0.008 (inactive) | -0.209 (inactive) | 0.002 (inactive) | 0.167 (inactive) | -0.124 (inactive) | -0.138 (inactive) | -0.283 (inactive) | 0.03 (inactive) | 0.017 (inactive) | 0.011 (inactive) | -0.364 (inactive) | 0.089 (inactive)
12 | ACSM3 (UniProt Q53FZ2) | -0.001 (inactive) | -0.002 (inactive) | 0.027 (inactive) | -0.095 (inactive) | -0.131 (inactive) | -0.037 (inactive) | -0.001 (inactive) | 0.049 (inactive) | 0.023 (inactive) | 0.226 (inactive) | 0.009 (inactive) | -0.061 (inactive) | -0.015 (inactive) | 0.002 (inactive) | -0.185 (inactive) | 0.028 (inactive) | 0.012 (inactive) | 0.128 (inactive) | 0.002 (inactive) | -0.343 (active)
13 | ATP9B (UniProt O43861) | 0.281 (inactive) | -0.033 (inactive) | -0.066 (inactive) | -0.098 (inactive) | 0.029 (inactive) | -0.053 (inactive) | 0.004 (inactive) | 0 (inactive) | 0.015 (inactive) | -0.208 (inactive) | -0.042 (inactive) | -0.042 (inactive) | -0.147 (inactive) | -0.149 (inactive) | -0.067 (inactive) | 0.038 (inactive) | 0.037 (inactive) | -0.096 (inactive) | 0.121 (inactive) | 0.069 (inactive)
14 | ALDH6A1 (UniProt Q02252) | -0.008 (inactive) | 0.042 (inactive) | 0.109 (inactive) | 0.009 (inactive) | 0.106 (inactive) | -0.057 (inactive) | -0.054 (inactive) | 0.008 (inactive) | 0.033 (inactive) | -0.042 (inactive) | -0.045 (inactive) | -0.103 (inactive) | -0.003 (inactive) | 0.018 (inactive) | -0.204 (inactive) | -0.015 (inactive) | -0.019 (inactive) | -0.019 (inactive) | 0.01 (inactive) | -0.528 (active)
15 | BPHL (UniProt Q86WA6) | 0.02 (inactive) | -0.036 (inactive) | 0.008 (inactive) | -0.059 (inactive) | 0.024 (inactive) | 0.05 (inactive) | 0.192 (inactive) | -0.01 (inactive) | 0.004 (inactive) | 0.01 (inactive) | -0.005 (inactive) | 0.002 (inactive) | -0.032 (inactive) | -0.034 (inactive) | -0.032 (inactive) | -0.021 (inactive) | 0.082 (inactive) | 0.009 (inactive) | 0.032 (inactive) | -0.008 (inactive)
